Assay results as given in PubChem BioAssay (NCI).
Compounds without any hit were thinned out: in the full panel of roughly 83,000, 20% have a hit.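 Compound tested at a single concentration for 48 hours in 96-well plates; a percent growth value below 10 was scored as active.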 Unmarked numbers belong to inactive results. Activity calls are given as the source filed them.

Experiments:
Assay in all cases: NCI-60 one-dose screen, 48 h (100 = growth as untreated, 0 = no growth, -100 = all killed)
Conditions in all cases: 10 µM
NCI-H23 lung = system: NCI-H23 lung
NCI-H226 lung = system: NCI-H226 lung
HOP-62 NSCLC = system: HOP-62 NSCLC
HOP-92 NSCLC = system: HOP-92 NSCLC
NCI-H522 lung = system: NCI-H522 lung
A549/ATCC NSCLC = system: A549/ATCC NSCLC
786-0 renal = system: 786-0 renal
COLO 205 colon = system: COLO 205 colon
DU-145 prostate = system: DU-145 prostate
K-562 leukemia = system: K-562 leukemia
MALME-3M melanoma = system: MALME-3M melanoma
MDA-MB-231 breast = system: MDA-MB-231 breast
RXF 393 renal = system: RXF 393 renal
SF-268 CNS = system: SF-268 CNS
SF-295 CNS = system: SF-295 CNS
SF-539 CNS = system: SF-539 CNS
M14 melanoma = system: M14 melanoma
UACC-257 melanoma = system: UACC-257 melanoma
NCI-H460 lung = system: NCI-H460 lung

| SMILES | growth (NCI-H23 lung) | growth (NCI-H226 lung) | growth (HOP-62 NSCLC) | growth (HOP-92 NSCLC) | growth (NCI-H522 lung) | growth (A549/ATCC NSCLC) | growth (786-0 renal) | growth (COLO 205 colon) | growth (DU-145 prostate) | growth (K-562 leukemia) | growth (MALME-3M melanoma) | growth (MDA-MB-231 breast) | growth (RXF 393 renal) | growth (SF-268 CNS) | growth (SF-295 CNS) | growth (SF-539 CNS) | growth (M14 melanoma) | growth (UACC-257 melanoma) | growth (NCI-H460 lung) |
| --- | --- | --- | --- | --- | --- | --- | --- | --- | --- | --- | --- | --- | --- | --- | --- | --- | --- | --- | --- |
| CCn1c(SCc2ccc(C)cc2)nnc1-c1nn(-c2ccc(Cl)cc2Cl)c(-c2ccc(Cl)cc2)c1C | 3.53% (active) | 11.6% | 9.33% (active) | -17.2% (active) | -17.4% (active) | 9.87% (active) | 12.2% | -34.3% (active) | 23.4% | 8.88% (active) | 7.8% (active) | 5.05% (active) | 8.71% (active) | 22.8% | 9.65% (active) | 19.8% | 12.3% |  |  |
| CCCCCCCCCCCC[n+]1c(C)cc(N)c2ccccc21 | -36.8% (active) | 11.1% | 3.61% (active) | -6.03% (active) | -29.7% (active) | 57% | 0.277% (active) | -66.7% (active) | 24.2% | -39.5% (active) |  | -3.36% (active) | -27.7% (active) | 19.6% | -1.01% (active) | 16.5% | -33.5% (active) | -17.8% (active) |  |
| CN(C)CCCOc1cccc(NC2=C(Cl)C(=O)C(Nc3cccc(OCCCN(C)C)c3)=C(Cl)C2=O)c1 | -67.1% (active) | -70% (active) |  | -74.3% (active) | -79.5% (active) | 52% | -94.2% (active) | -79.7% (active) | -97.7% (active) | -29.7% (active) | -74.8% (active) | -73.6% (active) | -88.8% (active) | -62.6% (active) | 64.3% | -77.7% (active) | -75.6% (active) | -90.1% (active) | 38.3% |
| COc1ccc(-c2nn(-c3cccc(Cl)c3)cc2-c2cc(-c3ccccc3)nc(N)n2)cc1 | 42.2% | 69.3% |  | 69.2% | 45.8% | 61.1% | 60.1% | 35.8% | 95.1% | -3.82% (active) | 52.1% | 35.1% | 56.2% | 65.7% | 55% | 89% | 52.6% | 81.1% | 31.6% |
| CCOC(=O)CC(S(=O)(=O)c1ccccc1)S(=O)(=O)c1ccccc1 | 98.3% | 95.7% |  | 89.7% | -11.9% (active) | 95.3% | 115% | -87.1% (active) | 111% | 78.7% | 39.8% | 109% | 57.5% | 101% | 108% | 104% | 115% | 89.6% | 103% |
| COc1ccc(-c2nn(-c3cccc(Cl)c3)cc2/C=C2\NC(=S)N(c3ccc(Cl)cc3)C2=O)cc1 | -7.88% (active) | -42.5% (active) |  | 29.3% | -37.7% (active) | 18.8% | 46.6% | 36.9% | 21.4% | -12.2% (active) | 19.1% | 11.8% | -7.45% (active) | 38% |  | 75.3% | 4.39% (active) | 1.55% (active) | 11% |
| Cc1cn(-c2cc(F)cc(NC(=O)c3ccc(C)c(Nc4nccc(-c5cccnc5)n4)c3)c2)cn1 | 94.2% | -12.3% (active) |  | -22% (active) | 11.5% | 19.3% | -6.06% (active) | 70.9% | 65.4% |  |  | 6.14% (active) | -1.37% (active) | 67.3% |  | -39.8% (active) | 60.2% | 23.1% | 20.1% |
| CC(C)Cc1ccc([C@H](C)C(=O)O)cc1 | 105% | 112% |  | 79% |  | 102% | 106% | 113% | 122% |  | 107% | 108% | 114% | 111% | 99% | 104% | 101% | 107% | 106% |
| CC(=O)[C@@]12O[C@](C)(c3ccccc3)O[C@@H]1CC1C3CCC4=CC(=O)CC[C@]4(C)C3CC[C@@]12C (some centres not stated) | 54.4% | 78.5% |  | 76.2% |  | 70.7% | 67.9% | 81.7% | 97.1% |  | 85.2% | 94.4% | 88.9% | 77.4% | 44.4% | 91.6% | 87% | 73.2% | 68.4% |
| Cc1ccc(C2=NN(c3ccc(S(C)(=O)=O)cc3)C(=O)CC2)cc1 | -19.6% (active) | 77.6% |  | 60.9% | -28.5% (active) | 36.6% | 38.3% | 4.23% (active) | 6.77% (active) | 11.7% | 45.5% | 47.8% | 15.4% | 55.2% |  | -7.93% (active) | 10.2% | 50.7% | 12.8% |
| Cc1c2cnccc2c(C)c2c1oc1ccccc12 | 56.1% | 69.4% |  | 113% | 69.6% | 43% | 84.9% |  | 54.1% | 77.2% | 62.7% | 111% | 71.5% | 73.8% | 74.9% | 96.6% | 81.6% | 86.8% | 28.4% |
| COc1cc(C(=O)/C(C)=C/c2c[nH]c3ccccc23)cc(OC)c1OC | 32.3% | 61.7% |  | 47.1% | -19.4% (active) | 11.6% | 11% | -39.2% (active) | 2.39% (active) | 14.3% | 68.1% | 16.1% | 46.2% | 26.8% | 12.4% | -3.72% (active) | -1.18% (active) |  | 9.7% (active) |
| COc1cc2c(cc1OC)C(C(CCCCCC(CCC(C)C)C1NCCc3cc(OC)c(OC)cc31)CCC(C)C)NCC2 (configuration not stated) | -87.4% (active) | -75.6% (active) |  | -90.4% (active) | -95.4% (active) | -92.9% (active) | -97.8% (active) | -94.5% (active) | -100% (active) | 13.6% |  | -81.9% (active) |  | -95.7% (active) | -77.5% (active) | -97.4% (active) | -93.6% (active) | -92.5% (active) | -80.3% (active) |
| Cc1cc(=O)n2nnc3cc(C(F)(F)F)ccc3n12 | 101% | 115% |  | 93.9% | 97.4% | 105% | 104% |  | 105% | 99.1% |  | 108% | 123% | 107% | 92.7% | 106% | 113% | 106% | 114% |
| COc1ccc(-c2nn(-c3cccc(Cl)c3)cc2-c2c(C#N)c(N)n(N)c(=O)c2C#N)cc1 | 66.9% | 66.5% |  | 53.8% | -46% (active) |  | 84.2% | 85.3% | 90.5% |  |  | 75.3% | 65.3% | 60.2% |  | 72.8% | 73.5% | 90.3% | 72.2% |
| Cc1cn(-c2cccc(NC(=O)c3ccc(C)c(Nc4nccc(-c5cccnc5)n4)c3)c2)cn1 | 32.2% | -43% (active) |  | -13% (active) | -17.7% (active) |  | -52.2% (active) | 11% | 13.3% | -22.5% (active) | 42% | -48.5% (active) | -49.5% (active) | 15.8% |  | -33.3% (active) | 22.6% | 29.1% | -13% (active) |
| COc1ccc2nc3cc(Cl)ccc3c(Nc3cc(CN4CCCC4)c(O)c(CN4CCCC4)c3)c2n1 | -29.4% (active) | -32.1% (active) |  | -16.4% (active) |  | 9.53% (active) | 0.406% (active) | -48.5% (active) | 18.2% |  | -73.6% (active) | -21.6% (active) | -68.9% (active) | -25.1% (active) | -26.8% (active) | -21.6% (active) | -82.5% (active) | -87.3% (active) | 4.16% (active) |
| CCC1NC(=O)c2cc(S(N)(=O)=O)c(Cl)cc2N1 (configuration not stated) | 108% | 102% |  | 91.2% |  | 104% | 116% | 109% | 124% |  | 118% | 109% | 115% | 115% | 93% | 115% | 110% | 104% | 114% |
